The nature of assay [1]: Nuclear factor erythroid 2-related factor 2/antioxidant responsive element (Nrf2/ARE) small molecule agonists: qHTS cell viability counter screen in human keratinocytes (AID 1919968; active = well fitted curve in the direction sought with a large enough effect in the repeat runs; an effect the other way counts as inactive or inconclusive; note: nearly all actives have a fitted effect of over 55% in size). In short, it runs like this: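 After a 5 h attachment period, ARE-reporter keratinocytes were dosed with compounds in DMSO and then cultured 23 h at 37 C. Cell viability came from CellTiter-Fluor signal read after a further 1 h.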

The nature of assay [2]: Nuclear factor erythroid 2-related factor 2/antioxidant responsive element (Nrf2/ARE) small molecule agonists: luciferase reporter gene qHTS assay in human keratinocytes (AID 1919969). Note: nearly all actives have a fitted effect of over 35% in size. Note: potency is the fitted concentration of half-maximal effect. Background: Reporter assays use an easily measured gene product as a stand-in for the process of interest.
Assay [3] deals with Gonadotropin-releasing hormone receptor (Homo sapiens) (UniProt P30968). In words: Human gonadotropin-releasing hormone receptor (GnRHR) small molecule agonists, calcium flux assay in GnRHR-HEK293 cells (AID 1920063). Note: nearly all actives have a fitted effect of over 35% in size. In short, it runs like this: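 We seeded human GnRHR-expressing HEK293 cells for 18 hours, loaded them with calcium dye for an hour at 37 C, added test compounds, and recorded fluorescence intensity kinetically for three minutes.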

Assay [4] addresses KiSS-1 receptor (Homo sapiens) (UniProt Q969F8). Briefly: Human kisspeptin (KISS1R) small molecule agonists, calcium flux assay in KISS1R-HEK293 cells (AID 1920064; active = well fitted curve in the direction sought with a large enough effect in the repeat runs; an effect the other way counts as inactive or inconclusive). In short, it runs like this: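 Kinetic calcium assay, 1 s sampling over 3 min at Ex/Em 480/540, in HEK293 cells engineered with human KISS1R; compounds delivered in DMSO after 1 h dye loading.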
For orientation: A change in cytosolic calcium serves as a functional read-out for many receptors and channels.

Assay [5] can be described thus: G protein-coupled receptor (GPCR) small molecule agonists, calcium flux assay: HEK293 wild type cell line counter screen (AID 1920065). In short, it runs like this: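 Calcium-sensitive dye, loaded 1 h at 37 C into cells cultured 18 h, reports compound-evoked calcium release as fluorescence (Ex/Em 480/540), measured over 3 min. Agonist mode; 15-point titrations, triplicate.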

Assay [6] is described as follows: p53 small molecule agonists, cell-based qHTS assay with human liver microsomes (AID 1963577).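 Note: p53 response element beta-lactamase reporter cells with liver microsomes plus NADPH.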 In short, it runs like this:
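Steps: plate p53RE-bla cells, incubate 5 h at 37 C; add compound in DMSO; add microsomes (0.5 mg/mL final) and NADPH (0.5 mg/mL final); incubate 16 h at 37 C; add LiveBLAzer, 2 h RT; read fluorescence.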

The nature of assay [7]: p53 small molecule agonists, cell-based qHTS assay with rat liver microsomes (AID 1963578). In short, it runs like this:
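Metabolic activation is supplied by rat liver microsomes with NADPH (each 0.5 mg/mL final). p53RE-bla cells incubate with compound 16 h at 37 C; reporter activity is measured by LiveBLAzer fluorescence.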

Assay [8] can be described thus: p53 small molecule agonists, cell-based qHTS assay with human liver microsomes: qHTS cell viability counter screen (AID 1963579). Note: nearly all actives have a fitted effect of over 45% in size. In short, it runs like this:
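After the 460/530 nm beta-lactamase read, CellTiter-Glo was added to the same wells and luminescence measured after 30 min at room temperature, giving viability of p53RE-bla cells treated 16 h with compounds plus microsomes and NADPH.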
On the technique in general: Quantitative high-throughput screening tests each substance at several concentrations.

Assay [9] is described as follows: p53 small molecule agonists, cell-based qHTS assay with rat liver microsomes: qHTS cell viability counter screen (AID 1963580). Note: nearly all actives have a fitted effect of over 45% in size. In short, it runs like this: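 In HCT-116 cells carrying a p53 response element-bla reporter, compounds were metabolically activated in situ by rat liver microsomes with NADPH over 16 h. Cell ATP content then served as the cytotoxicity measure.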

Assay [10] in a line: p53 small molecule agonists, cell-based qHTS assay: qHTS cell viability counter screen (AID 1963581). Note: nearly all actives have a fitted effect of over 45% in size. In short, it runs like this: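 Following 5 h attachment, HCT-116 p53RE-bla cells took up compound for 16 h at 37 C; the reporter was read with B/G FRET substrate (2 h RT), and viability then via CellTiter-Glo ATP luminescence.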
Assay [11] in a line: p53 small molecule agonists, cell-based qHTS assay (AID 1963582; active = well fitted activation curve with a large enough effect in the signal ratio in the repeat runs, not every such curve was filed as active; the % refers to the signal ratio). In short, it runs like this: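 In this cell-based concentration-response screen, a p53 response element drives beta-lactamase; cells received DMSO-borne compounds after 5 h culture and were incubated a further 16 h before FRET substrate development.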
Assay [12] has as its target 5-hydroxytryptamine receptor 2A (Homo sapiens) (UniProt P28223). In words: 5-hydroxytryptamine receptor 2A (HTR2A) small molecule antagonists, cell-based qHTS assay (AID 1963586). Note: nearly all actives have a fitted effect of over 45% in size. In short, it runs like this: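 Antagonist-mode intracellular calcium assay: DOI (4 nM) added after 5 min compound pre-incubation at room temperature to dye-loaded HTR2A-CHO cells. Fluorescence followed for 3 min, sampled every second.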

For assay [13] the target is unchanged. In words: 5-hydroxytryptamine receptor 2A (HTR2A) small molecule agonists, cell-based qHTS assay (AID 1963587). Note: nearly all actives have a fitted effect of over 30% in size. In short, it runs like this: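 HTR2A-CHO cells, plated 18 h at 37 C/5% CO2, dye-loaded 1 h at 37 C; compounds in DMSO added by pin tool (agonist mode). Intracellular calcium flux read as kinetic fluorescence on FDSS over 2 min at 1 s intervals.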

Assay [14] concerns the target Muscarinic acetylcholine receptor M1 (Homo sapiens) (UniProt P11229). Briefly: Cholinergic receptor muscarinic 1 (CHRM1) small molecule antagonists, cell-based qHTS assay (AID 1963588). Note: nearly all actives have a fitted effect of over 40% in size. In short, it runs like this:
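CHRM1-CHO calcium-flux assay, antagonist mode. Cells were seeded 18 h, dye-loaded 1 h at 37 C and given compound for 5 min at RT, then acetylcholine was added at 50nM. FDSS fluorescence was read 3 min; 15 concentrations, three runs.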

Assay [15] shares this target. In words: Cholinergic receptor muscarinic 1 (CHRM1) small molecule agonists, cell-based qHTS assay (AID 1963589). Note: nearly all actives have a fitted effect of over 35% in size. In short, it runs like this: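 Measures agonist-induced intracellular calcium rise. Stable human CHRM1 CHO line, 1 h dye load at 37 C, compounds from DMSO, kinetic fluorescence read.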
A short description of assay [16]: cAMP Responsive Elements (CRE) small molecule antagonists, cell-based qHTS assay (AID 1963591; active = well fitted inhibition curve with a large enough effect in the signal ratio in the repeat runs, not every such curve was filed as active; the % refers to the signal ratio). In short, it runs like this:
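HEK293T cells carrying a CRE-driven beta-lactamase reporter receive compound and NKH477 (0.25 uM final) for 3 h. Fluorescence from LiveBLAzer B/G FRET substrate is read after 2 h at room temperature.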

In assay [17] the target is Beta-2 adrenergic receptor (Homo sapiens) (UniProt P07550). In words: Adrenergic beta2 receptor (ADRB2) small molecule antagonists, cell-based qHTS assay (AID 1963592). Note: series mostly up to about 92 µM; nearly all actives have a fitted effect of over 50% in size. In short, it runs like this: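 Cells (CHO, stable ADRB2 overexpression) incubated 18-20hr at 37C; compounds added from DMSO; agonist mix (1nM isoproterenol, 100uM IBMX, 25uM Ro-20-1724) added; 0.5hr RT; d2-cAMP and anti-cAMP-cryptate added; 1hr RT; 665/615 nm read.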

Assay [18] has as its target D(2) dopamine receptor (Homo sapiens) (UniProt P14416). Briefly: Dopamine D2 receptor (DRD2) small molecule agonists, cell-based qHTS assay (AID 1963594). Note: nearly all actives have a fitted effect of over 35% in size. Note: potency is the fitted concentration of half-maximal effect. In short, it runs like this: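 HEK293 cells stably expressing DRD2 were cultured 24 h at 37 C, then given Ro20-1724 (0.1 mM final) and compounds for 10 min at room temperature. NKH477 (200nM) was then added for 30 min. cAMP was read by HTRF.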

The target is the same in assay [19]. Briefly: Dopamine D2 receptor (DRD2) small molecule antagonists, cell-based qHTS assay (AID 1963595; active = well fitted inhibition curve with a large enough effect in the signal ratio in the repeat runs, with a control signal flat; the % refers to the signal ratio). In short, it runs like this: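 Antagonism was scored as restored cAMP in HEK293-DRD2 cells. These cells were stimulated with 200 nM NKH477 and 12 nM quinpirole for 30 min at room temperature, in the presence of 0.1 mM Ro20-1724.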

Results on six compounds are retold here after PubChem BioAssay (Tox21).

SMILES strings stand for the structures. Values without a mark were called inactive. Records with an inconclusive call do not appear. Active and inactive are the calls of the source. Unless noted, calls come from the whole dose curve.

Sequence of 5-hydroxytryptamine receptor 2A (Homo sapiens) (P28223 whole entry, looked up): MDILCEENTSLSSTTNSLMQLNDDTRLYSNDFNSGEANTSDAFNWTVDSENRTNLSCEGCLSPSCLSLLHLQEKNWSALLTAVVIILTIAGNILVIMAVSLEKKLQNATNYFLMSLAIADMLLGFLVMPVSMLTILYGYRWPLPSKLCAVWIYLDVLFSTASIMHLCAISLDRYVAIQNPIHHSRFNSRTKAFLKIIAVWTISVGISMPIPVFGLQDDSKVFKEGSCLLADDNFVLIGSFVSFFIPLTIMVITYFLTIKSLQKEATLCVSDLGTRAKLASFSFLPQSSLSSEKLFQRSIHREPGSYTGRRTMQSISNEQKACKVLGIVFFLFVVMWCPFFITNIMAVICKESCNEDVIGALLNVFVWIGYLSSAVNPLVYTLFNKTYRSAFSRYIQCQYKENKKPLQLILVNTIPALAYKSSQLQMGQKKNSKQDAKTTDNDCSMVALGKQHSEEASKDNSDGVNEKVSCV
Sequence of Gonadotropin-releasing hormone receptor (Homo sapiens) (P30968 whole entry, looked up): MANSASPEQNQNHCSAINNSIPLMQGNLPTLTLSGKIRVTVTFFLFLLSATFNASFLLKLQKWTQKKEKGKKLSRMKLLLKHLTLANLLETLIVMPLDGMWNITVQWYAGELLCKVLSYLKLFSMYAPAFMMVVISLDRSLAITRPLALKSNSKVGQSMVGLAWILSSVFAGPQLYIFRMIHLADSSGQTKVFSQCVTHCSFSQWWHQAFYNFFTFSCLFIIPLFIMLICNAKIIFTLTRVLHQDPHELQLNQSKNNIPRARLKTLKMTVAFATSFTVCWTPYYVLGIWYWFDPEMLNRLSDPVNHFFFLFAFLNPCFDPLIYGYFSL
Sequence of Beta-2 adrenergic receptor (Homo sapiens) (P07550 whole entry, looked up): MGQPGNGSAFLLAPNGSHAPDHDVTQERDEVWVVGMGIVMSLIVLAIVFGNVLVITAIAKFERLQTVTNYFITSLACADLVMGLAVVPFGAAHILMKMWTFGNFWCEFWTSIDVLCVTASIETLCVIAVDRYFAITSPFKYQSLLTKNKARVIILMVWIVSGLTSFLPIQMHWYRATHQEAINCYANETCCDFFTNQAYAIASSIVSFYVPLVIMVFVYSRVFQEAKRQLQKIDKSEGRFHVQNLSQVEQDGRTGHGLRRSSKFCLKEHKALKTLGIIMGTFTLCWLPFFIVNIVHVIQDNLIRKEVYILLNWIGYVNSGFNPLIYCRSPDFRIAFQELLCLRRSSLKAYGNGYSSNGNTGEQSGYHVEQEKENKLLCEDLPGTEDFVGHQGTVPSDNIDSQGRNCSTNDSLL
Sequence of D(2) dopamine receptor (Homo sapiens) (P14416 whole entry, looked up): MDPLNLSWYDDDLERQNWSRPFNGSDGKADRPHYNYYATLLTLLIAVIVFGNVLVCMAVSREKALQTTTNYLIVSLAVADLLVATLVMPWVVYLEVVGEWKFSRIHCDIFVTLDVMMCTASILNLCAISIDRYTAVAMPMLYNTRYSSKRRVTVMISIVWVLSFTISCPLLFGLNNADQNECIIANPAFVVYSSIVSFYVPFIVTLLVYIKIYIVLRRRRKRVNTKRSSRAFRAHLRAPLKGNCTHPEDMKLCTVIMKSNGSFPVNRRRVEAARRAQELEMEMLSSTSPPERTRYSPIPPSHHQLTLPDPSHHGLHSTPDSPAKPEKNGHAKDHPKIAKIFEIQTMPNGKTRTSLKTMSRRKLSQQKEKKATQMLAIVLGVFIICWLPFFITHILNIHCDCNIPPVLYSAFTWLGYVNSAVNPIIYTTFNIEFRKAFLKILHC
Sequence of KiSS-1 receptor (Homo sapiens) (Q969F8 whole entry, looked up): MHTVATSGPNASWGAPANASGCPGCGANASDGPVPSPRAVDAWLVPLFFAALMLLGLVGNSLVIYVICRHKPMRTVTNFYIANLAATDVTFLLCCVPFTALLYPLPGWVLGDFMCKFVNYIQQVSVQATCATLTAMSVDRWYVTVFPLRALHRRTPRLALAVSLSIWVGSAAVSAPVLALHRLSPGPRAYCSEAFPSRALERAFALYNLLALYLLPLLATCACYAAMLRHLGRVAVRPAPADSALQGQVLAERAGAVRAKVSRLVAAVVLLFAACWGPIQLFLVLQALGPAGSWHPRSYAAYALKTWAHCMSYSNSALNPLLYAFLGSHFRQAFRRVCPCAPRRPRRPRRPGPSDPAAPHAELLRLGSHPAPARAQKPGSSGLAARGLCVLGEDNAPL
Sequence of Muscarinic acetylcholine receptor M1 (Homo sapiens) (P11229 whole entry, looked up): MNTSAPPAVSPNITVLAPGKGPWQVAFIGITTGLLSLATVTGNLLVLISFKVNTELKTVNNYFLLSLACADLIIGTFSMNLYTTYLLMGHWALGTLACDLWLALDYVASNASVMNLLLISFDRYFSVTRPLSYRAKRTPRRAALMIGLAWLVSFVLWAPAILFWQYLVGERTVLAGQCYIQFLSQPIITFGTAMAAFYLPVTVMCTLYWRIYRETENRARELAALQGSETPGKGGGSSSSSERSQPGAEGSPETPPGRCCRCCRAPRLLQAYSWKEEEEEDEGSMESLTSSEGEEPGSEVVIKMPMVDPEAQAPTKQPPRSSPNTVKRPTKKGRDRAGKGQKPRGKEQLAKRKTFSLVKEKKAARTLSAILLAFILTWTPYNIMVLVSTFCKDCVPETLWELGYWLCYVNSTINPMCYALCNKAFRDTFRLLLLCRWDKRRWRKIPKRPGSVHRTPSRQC

As to `C=CCOc1c(Br)cc(C(C)(C)c2cc(Br)c(OCC=C)c(Br)c2)cc1Br`, the Potency entry in assay [1], in assay [2], in assay [3], in assay [6], in [7] and in [8] was “inactive” each time. Also, the Potency result in [9], in assay [10], in [11], in assay [12], in assay [13] and in [14] was “inactive” each time. Besides, the Potency entry in assay [15], in assay [16], in [17], in assay [18] and in assay [19] was “inactive” throughout. For the same compound, the result in assay [4] and in assay [5] was inactive.

For `O=C(O)c1cc(Cl)cc(Cl)c1`, the Potency result in [1], in assay [2], in assay [3], in [6], in assay [7] and in assay [8] was “inactive” throughout. For the same compound, the Potency entry in [9], in [10], in assay [11], in assay [12], in [13] and in [14] was “inactive” throughout. Moreover, the Potency result in assay [15], in assay [17], in assay [18] and in [19] was “inactive” in each case. The outcome in assay [4] and in assay [5] was inactive.

Turning to `O=C1c2ccccc2C(=O)C1c1ccc(Br)cc1`, the Potency entry in assay [1], in [2], in assay [3], in assay [6], in [7] and in assay [8] was “inactive” in each case. Moreover, the Potency result in [9], in [10], in assay [11], in assay [12], in [13] and in assay [14] was “inactive” throughout. For the same compound, the Potency result in assay [15], in [17], in [18] and in assay [19] was “inactive” in each case. In addition, the result in assay [4] and in assay [5] was inactive.

As to `O=C(O)c1ccc2cc(O)ccc2c1`, the Potency result in [1], in assay [2], in assay [3], in assay [6], in assay [7] and in assay [8] was “inactive” throughout. In addition, the Potency result in [9], in assay [10], in assay [11], in assay [12], in assay [13] and in assay [14] was “inactive” each time. Further, the Potency entry in assay [15], in assay [17], in [18] and in assay [19] was “inactive” each time. Besides, the result in [4] and in assay [5] was inactive.

Consider `CC1(C)CCC(C)(C)c2cc(NC(=O)c3ccc(C(=O)O)cc3)ccc21`, for which the Potency result in assay [1], in assay [2], in [3], in assay [6], in assay [7] and in [8] was “inactive” throughout. In addition, the Potency entry in [9], in assay [10], in [11], in assay [12], in assay [13] and in assay [14] was “inactive” each time. For the same compound, the Potency entry in assay [15], in assay [17] and in assay [19] was “inactive” in each case. Besides, the result in assay [4] and in assay [5] was inactive. Also, in assay [18], the Potency was 1.06 µM (active).

With `COc1ccccc1Oc1c(NS(=O)(=O)c2ccc(C(C)(C)C)cc2)nc(-c2ncccn2)nc1OCCO`, the Potency entry in assay [1], in assay [3], in assay [6], in [7], in [8] and in assay [9] was “inactive” each time. Further, the Potency entry in assay [10], in assay [11], in [12], in [13], in assay [14] and in [15] was “inactive” each time. For the same compound, the Potency entry in assay [16], in assay [17], in [18] and in assay [19] was “inactive” each time. Besides, the Potency in assay [2] was 33.5 µM (active). Also, the outcome in assay [4] and in [5] was inactive.
